Assay outcomes as filed in PubChem BioAssay.
LYPLA1 counter: LYPLA1 (human) inhibition in PME1 counter-screen; O75608; recombinant LYPLA1, FP-Rh probe fluorescence polarization; inhibition, % at 5.9 µM; actives 0.16% (n = 320,000); AID 2174;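 active = inhibition above the mean of all tested compounds plus 3 SD, set per campaign, cut at about 14% in these data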;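 note: inhibitors block serine hydrolase probe labeling of LYPLA1 so polarization falls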
Target sequence (O75608 whole entry, looked up): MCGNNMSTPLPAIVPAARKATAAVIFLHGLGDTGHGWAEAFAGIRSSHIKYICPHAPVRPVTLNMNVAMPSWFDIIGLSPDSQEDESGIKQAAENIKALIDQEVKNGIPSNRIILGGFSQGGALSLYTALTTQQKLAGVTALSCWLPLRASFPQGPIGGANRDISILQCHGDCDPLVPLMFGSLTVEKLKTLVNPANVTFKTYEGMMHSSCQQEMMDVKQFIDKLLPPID
LYPLA2 inh: counter-screen for PME1 inhibitors: inhibitors of human LYPLA2; O95372; recombinant LYPLA2, FP-Rh probe fluorescence polarization; AID 2177; actives 0.38% (n = 320,000); inhibition, % at 5.9 µM;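 active = inhibition above the screen-wide mean plus 3 SD, limit set per campaign, cut at about 26% in these data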
PME-1 primary: PME-1 (human) inhibition | AID 2130 | Q9Y570 | recombinant PME-1, FP-Rh probe fluorescence polarization | actives 0.53% (n = 320,000) | inhibition, % at 5.9 µM;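 active = inhibition above the campaign mean of all compounds plus 3 SD, cut at about 26% in these data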;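 note: competitive labeling of PME-1 active site by serine hydrolase directed probe; inhibitors block probe labeling so polarization falls and inhibition rises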
PAD4 FP inh: inhibitors of human PAD4; Q9UM07; actives 0.41% (n = 330,000); inhibition, % at 6.36 µM; recombinant PAD4, RCA probe fluorescence polarization;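 active = percent inhibition above a cutoff equal to the mean of all tested compounds plus 3 SD, cut at about 15% in these data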
GSTO1 counter: blocks human GSTO1 in RBBP9 counter-screen; P78417; recombinant GSTO1, activity-based probe fluorescence polarization; inhibition, % at 5.96 µM; actives 1.1% (n = 300,000); AID 1974;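 active = inhibition above the campaign mean inhibition plus 3 SD, cut at about 35% in these data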
Target sequence (P78417 whole entry, looked up): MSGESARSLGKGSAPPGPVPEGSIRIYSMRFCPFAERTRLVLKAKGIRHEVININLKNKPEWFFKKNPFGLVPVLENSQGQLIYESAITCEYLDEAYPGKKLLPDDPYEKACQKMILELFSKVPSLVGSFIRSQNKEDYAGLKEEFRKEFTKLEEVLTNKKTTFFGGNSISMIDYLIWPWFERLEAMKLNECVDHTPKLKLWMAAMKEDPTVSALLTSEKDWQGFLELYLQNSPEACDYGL
Fam108B counter: blocks mouse Fam108B hydrolase in RBBP9 counter-screen; recombinant Fam108B, FP-Rh probe fluorescence polarization; actives 0.33% (n = 300,000); inhibition, % at 9.51 µM;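 active = inhibition above the screen mean inhibition plus 3 SD, computed separately per campaign, cut at about 18% in these data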;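 note: inhibitors lower polarization as less probe binds the enzyme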
Fam108b confirm: confirmation of mouse Fam108b serine hydrolase inhibitors; inhibition, % at 9.51 µM; AID 1978; actives 44% (n = 930); shares compounds with Fam108B counter; recombinant Fam108b, FP-Rh probe fluorescence polarization;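 active = inhibition above a limit from the primary screen, the mean over all compounds plus 3 SD, cut at about 19% in these data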;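 note: inhibitors free the probe so polarization falls as inhibition rises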
Fam108b ABPP HTS: inhibits mouse Fam108b in gel-based ABPP. shares compounds with Fam108B counter. recombinant Fam108b, fluorophosphonate probe. inhibition, % at 20 µM. actives 44% (n = 260). AID 588649; in the data active = inhibition above about 40%
Numbers stand for hits; – = inactive; · = no result given. Hits are enriched below; roughly 1.8% of the tested compounds scored in any of these assays.

SMILES | LYPLA1 counter | LYPLA2 inh | PME-1 primary | PAD4 FP inh | GSTO1 counter | Fam108B counter | Fam108b confirm | others
COc1cccc(/C=N/Nc2ncnc3scc(-c4ccccc4)c23)c1O | – | – | – | – | – | 23 | –
CCOc1cccc(/C=N/NC(=O)c2cc(-c3cccn3C)n[nH]2)c1O | – | – | – | – | – | 22 | –
Cc1c(O)ccc(C(Cc2ccc3ccccc3n2)=NO)c1O | · | · | · | · | · | · | · | Fam108b ABPP HTS=–
O=C(Oc1ccc2c3c(c(=O)oc2c1)CCC3)c1ccco1 | – | – | – | – | – | – | ·
CC(=O)N=Cc1c(C)c(C#N)c(=O)n(C)c1O | – | – | – | – | – | – | ·
O=C(COc1ccc(Cl)cc1)NCc1ccncc1 | – | – | – | – | – | – | ·
Cc1sc2ncnc(N/N=C/c3ccccc3O)c2c1C | – | – | – | – | – | 19 | –
O=[N+]([O-])c1ccc(NN=Cc2c[nH]c3ccccc23)c(S(=O)(=O)Nc2ccc(Cl)cc2)c1 | · | · | · | · | · | · | · | Fam108b ABPP HTS=90
CC1CC1C(=O)OCC(=O)N(C)CC(=O)Nc1ccc(F)cc1 (configuration not stated) | · | · | · | – | · | · | ·
COC(=O)c1sc(NC(=S)NNC(=O)c2c(Br)c(C)nn2C)c(C(=O)OC)c1C | – | – | – | – | – | 26 | 24
O=C(NCCc1ccccc1)c1ccc2c(=O)[nH]c3c(C(=O)NCC4CCCO4)sc(=S)n3c2c1 (configuration not stated) | – | – | – | – | – | 34 | 35 | Fam108b ABPP HTS=–
Oc1ccccc1C1Nc2cccc3cccc(c23)N1 | – | – | 46 | – | – | 60 | 31 | Fam108b ABPP HTS=85
COc1ccc(CNCCc2ccc(Cl)cc2)cc1OCc1ccccc1 | – | – | – | – | – | – | ·
COc1cc2cc(C(=O)NN=Cc3ccccc3Cl)[nH]c2cc1OC | · | · | · | · | · | · | · | Fam108b ABPP HTS=50
COc1ccc(N2CCN(S(=O)(=O)c3ccc4oc(=O)ccc4c3)CC2)cc1 | – | – | – | – | – | – | ·
CC(C)C[C@@]12C(=O)N(c3cccc(F)c3)C(=O)N1[C@H](c1ccc(F)cc1)[C@@H]1C(=O)N(C3CCCCC3)C(=O)[C@@H]12 | – | – | – | – | – | – | ·
O=C(NCC1CCCO1)c1ccc(C(=O)NCC2CCCO2)cc1 (configuration not stated) | – | – | – | – | – | – | ·
COc1ccc(-c2csc(-n3ncc(-c4ccccn4)c3N)n2)cc1 | – | – | – | – | – | – | ·
Fc1ccc(/C=C\c2nccc3c2[nH]c2ccccc23)cc1 | – | – | – | – | – | 19 | –
COc1cc(C(=O)OCC(=O)Nc2cccc(S(=O)(=O)N3CCOCC3)c2)ccc1OCC(C)C | – | – | – | – | – | – | ·
CN(C1(C)CCS(=O)(=O)C1)S(=O)(=O)c1ccc2ccccc2c1 (configuration not stated) | – | – | – | – | – | – | ·
O=[N+]([O-])c1ccc(O)c(Nc2ncnc3ccc(Br)cc23)c1 | – | – | 32 | – | – | 20 | –
Cc1ccc(NC(=O)CN2C(=O)N/C(=C/c3cccn3-c3ccc(C(=O)O)cc3)C2=O)cc1 | – | – | – | – | 37 | 44 | 39 | Fam108b ABPP HTS=–
COc1ccc(C(=O)N/N=C(\C)c2ccc3c(c2)C2C=CCC2C(c2ccccc2)N3)cc1 (configuration not stated) | – | – | – | – | – | 20 | –
C=CCn1c(N)c(C(=O)OCCC)c2nc3ccccc3nc21 | – | – | – | – | – | – | ·
SMILES | LYPLA1 counter | LYPLA2 inh | PME-1 primary | PAD4 FP inh | GSTO1 counter | Fam108B counter | Fam108b confirm | others
CC(=O)c1ccc(-c2ccc(C(=O)Nc3nc(C)c(C(C)=O)s3)o2)cc1 | – | – | – | – | · | · | ·
Cc1cc(Br)ccc1NC(=O)C1CCN(S(=O)(=O)c2cnc[nH]2)CC1 | – | – | – | – | – | – | ·
CCOc1ccc(NC(c2ccccn2)c2oc(CO)cc(=O)c2O)cc1 (configuration not stated) | – | – | – | – | – | – | ·
Cc1cccnc1Nc1nc(-c2ccc(O)cc2O)cs1 | – | – | – | – | – | 18 | –
Fc1ccc(-c2nnn3c2nc(NCc2ccccc2)c2ccccc23)cc1 | – | – | – | – | – | – | ·
Cc1cc2c(N=O)c(NO)ccc2[nH]1 | – | – | 49 | – | – | 33 | –
Cc1ccc(C(=O)NCC(=O)OCC(=O)Nc2cc(S(=O)(=O)N3CCOCC3)ccc2C)cc1 | – | – | – | – | – | – | ·
CCN(CC)S(=O)(=O)c1ccc(Nc2nc3ccccc3n3nnnc23)cc1 | – | – | – | – | – | 26 | –
O=[N+]([O-])c1ccc(O)c(C=NNC(=S)Nc2ccc(Cl)cc2Cl)c1 | · | · | · | · | · | · | · | Fam108b ABPP HTS=–
CSC1=NSC2=NC(=O)/C(=C/c3coc4ccc(O)cc4c3=O)C(=N)N12 | – | – | – | – | – | 28 | –
Cc1cc(C)c(S(=O)(=O)/N=C2\C=C(NS(=O)(=O)c3ccccc3)C(=O)c3ccccc32)c(C)c1 | – | – | – | – | 60.2 | – | ·
COc1ccc(OC)c(Nc2nc(-c3sc(NC(=O)c4ccccc4)nc3C)cs2)c1 | – | – | – | – | – | 19 | –
Cc1ccc(/C=C\c2nccc3c2[nH]c2ccccc23)cc1 | – | – | – | – | – | 24 | –
CCOC(=O)C1=C(C)N=c2s/c(=C\c3ccc(O)c([N+](=O)[O-])c3)c(=O)n2C1c1ccccc1OC (configuration not stated) | – | – | – | – | – | 28 | 45
CN(C)c1ccc(NC(=O)c2cccc(C(=O)Nc3ccc(N(C)C)cc3)n2)cc1 | – | – | – | – | – | 21 | 32 | Fam108b ABPP HTS=–
O=C(Nc1cccc(-c2csc(Nc3ccc(Cl)cc3)n2)c1)c1cccc(C(F)(F)F)c1 | – | – | – | – | – | 27 | –
COc1ccc2nc(-n3c(O)c(C4=c5ccccc5=NC4=O)[nH]c3=S)sc2c1 | – | – | 54 | – | – | 37 | 36 | Fam108b ABPP HTS=–
O=C1CC(c2ccc(O)cc2)Oc2cc(O)cc(O)c21 (configuration not stated) | – | – | – | – | – | – | ·
Cc1ccc(S(=O)(=O)N2CCN(C(=O)N(C)C)CC2)cc1 | – | – | – | – | – | – | ·
O=C1c2ccccc2C2=Nc3ccccc3SC(c3cccc(F)c3)C12 (configuration not stated) | – | – | – | – | – | 22 | –
CCCCC[C@@H]1C=C(C(=O)O)[C@H](c2ccc(Cl)c(Cl)c2)N1S(=O)(=O)c1ccc(C)cc1 | · | · | · | – | · | · | ·
COc1ccc(C(=O)O)cc1S(=O)(=O)Nc1ccccc1-c1ccccc1 | – | – | – | – | – | – | ·
CCOC(=O)/C(=N\Nc1ccc(Cl)cc1)c1csc(Nc2ccccc2)n1 | – | – | 29 | – | – | 21 | 27
